Most compounds without a hit are left out; they make up all but 3.2% or so of the library.
Sm TGR block: blocks Schistosoma mansoni thioredoxin glutathione reductase; purified TGR, DTNB reduction, TNB absorbance 405 nm; actives 3% (n = 360,000); Potency, µM (series often up to 114 µM), most hits filed as inhibitors; Q962Y6; further: nearly all actives have a fitted effect of over 60% in size
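First, TGR (20 nM dispensed) and NADPH were mixed with compound. Second, a 15 min room-temperature incubation followed. Third, further NADPH and then DTNB were added to start the reaction. Finally, TNB absorbance was monitored kinetically.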
LmPK inhibitor: inhibitors of Leishmania mexicana pyruvate kinase. Q27686. purified LmPK, Kinase-Glo ATP luminescence, 1 h. Potency, µM (highest dose often 57.5 µM), hits mostly inhibitors. actives 0.37% (n = 290,000)
Target sequence (Q27686 whole entry, looked up): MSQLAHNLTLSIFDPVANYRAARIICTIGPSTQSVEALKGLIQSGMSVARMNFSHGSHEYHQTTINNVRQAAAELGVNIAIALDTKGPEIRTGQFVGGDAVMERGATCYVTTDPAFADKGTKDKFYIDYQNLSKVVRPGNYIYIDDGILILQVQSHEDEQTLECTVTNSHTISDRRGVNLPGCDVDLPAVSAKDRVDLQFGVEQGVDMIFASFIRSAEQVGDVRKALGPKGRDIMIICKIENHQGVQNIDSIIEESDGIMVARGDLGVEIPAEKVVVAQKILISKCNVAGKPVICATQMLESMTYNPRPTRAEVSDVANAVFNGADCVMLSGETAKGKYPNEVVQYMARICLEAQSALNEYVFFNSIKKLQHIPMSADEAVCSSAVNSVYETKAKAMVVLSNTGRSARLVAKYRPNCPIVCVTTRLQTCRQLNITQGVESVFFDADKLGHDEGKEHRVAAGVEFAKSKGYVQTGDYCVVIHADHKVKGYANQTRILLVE
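Pyruvate kinase activity monitored as ATP production (luciferase luminescence). Conditions: 0.1 nM enzyme, 0.5 mM PEP, 0.1 mM ADP, 1 h, RT; normalized against uninhibited and no-enzyme wells.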
AMA1 RON2 block: AMA1-RON2 (P. falciparum) interaction inhibition; Potency, µM (titrated, usually from 58.2 µM), actives largely listed as inhibitors; AID 720542; actives 0.2% (n = 360,000); AlphaScreen AMA1-biotinylated RON2 peptide binding; further: nearly all actives have a fitted effect of over 45% in size
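AMA1 (3D7) with his tag at 25 nM final met compounds first, then biotinylated RON2 peptide at 25 nM; detection used donor plus acceptor beads, 10 µg/mL apiece, read by AlphaScreen after 30 min at room temperature.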
RE007 growth inh: less growth of the S. pombe RE007 Vpr strain; S. pombe RE007 Vpr strain, BacTiter-Glo ATP luminescence, 24 h; Potency, µM (titrated, usually from 92.2 µM), actives largely listed as inhibitors; actives 0.21% (n = 360,000); AID 651644; active means well fitted falling curve with a large enough effect; inconclusive means small, poorly fitted or top-dose-only effect; inactive means no such curve, though single readings can be large or run the other way; further: nearly all actives have a fitted effect of over 50% in size
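Fission yeast strain RE007, carrying one chromosomally integrated HIV-1 vpr copy, was seeded at OD 0.01 in PMG+AL medium with 23 nL pinned compound. After 24 h at 30 °C and 99% humidity, viability was read by BacTiter-Glo luminescence.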
TbPYK inhibitor: T. brucei pyruvate kinase inhibition. AID 624173. actives 0.12% (n = 410,000). TbPYK enzyme, Kinase-Glo Plus ATP luminescence, 45 min. Potency, µM (doses to about 76.8 µM), actives largely listed as inhibitors. Q57TT1; further: nearly all actives have a fitted effect of over 50% in size
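TbPYK + substrate in 50 mM TEA pH 7.2, 100 mM KCl, 10 mM MgCl2, 0.05% BSA, 0.01% Tween-20; cpd pinned; ADP 130 uM final; 45 min RT; Kinase-Glo Plus 10 min; luminescence endpoint.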
LmPK confirm: Blocks LmPK activity, confirmation assay. shares compounds with LmPK inhibitor. purified LmPK, Kinase-Glo ATP luminescence, 1 h. Potency, µM (top dose mostly 57.5 µM), actives largely listed as inhibitors. actives 40% (n = 150);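 active means compounds giving a full or partial concentration-response curve, as inhibitors or activators; inconclusive means weak, top-dose-only or unclear curve responses; inactive means no response at any tested dose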
Of the large screens only hits and unclear results are named; the others gave an inactive call (follow-up assays come after a bar, where shown); ! = a repeat was not active. Unless noted, the call rests on the fitted dose curve; in most records, active means well fitted curve in the direction sought with a large enough effect; inconclusive means small, poorly fitted or top-dose-only effect, or another doubt; inactive means no such curve, though single readings can be large; an effect the other way counts as inactive or inconclusive.

CCOc1ccc(CCNC(c2nnc(-c3ccccc3)o2)c2ccccc2Cl)cc1OCC (centres undefined)	none (no result: LmPK inhibitor, AMA1 RON2 block, RE007 growth inh)
COc1ccc(C(=O)CSc2nnc(-c3ccccn3)n2Cc2ccco2)cc1	Sm TGR block 50µM
Cc1cc(C)c(S(=O)(=O)/N=C2\C=C(NS(=O)(=O)c3ccccc3)C(=O)c3ccccc32)c(C)c1	none
COc1ccc(S(=O)(=O)c2cn(Cc3ccccc3)c3cc(N4CCCC4)c(F)cc3c2=O)cc1	none (no result: LmPK inhibitor, AMA1 RON2 block, RE007 growth inh)
CCn1cc(S(=O)(=O)c2cccc(C)c2)c(=O)c2cc(F)c(N3CCN(c4ccccc4)CC3)cc21	none (no result: LmPK inhibitor, AMA1 RON2 block, RE007 growth inh)
COc1ccc(-c2ccc(/C=N/NC(=O)Cc3nnc(N)s3)o2)cc1Cl	Sm TGR block 56µM
C/C=C/c1ccc(OCCCNC(C)CC)c(OC)c1 (centres undefined)	AMA1 RON2 block 20µM
OC1(Cc2ccccc2)CCNCC1	Sm TGR block 45µM!
C/C=C/c1ccc(OCCCNC2CCCC2)c(OC)c1	none
CC(=O)Nc1ccc(C(=O)NNC(=O)CCc2ccccc2)cc1	none | LmPK confirm inactive
COC(=O)C1=C(C(=O)OC)[C@@H]2N(C)c3ccc(OC)cc3[C@@]23C[C@@H](C(=O)OC)N(C(C)=O)C3=N1	none (no result: Sm TGR block, AMA1 RON2 block, RE007 growth inh, TbPYK inhibitor)
O=C(CSc1nnc(-c2cnccn2)n1Cc1ccco1)c1ccc(Cl)cc1	Sm TGR block 10µM, AMA1 RON2 block inconclusive
COc1cccc(-c2nc3ccccc3s2)c1	LmPK inhibitor 10µM, RE007 growth inh inconclusive | LmPK confirm inconclusive
O=C1c2ccccc2C(=O)C1c1ccnc2ccccc12	LmPK inhibitor 7.1µM | LmPK confirm inconclusive
CC(C)C[C@H]1C(=O)N2CCC[C@H]2[C@]2(O)O[C@](NC(=O)[C@@H]3C=C4c5cccc6[nH]c(Br)c(c56)CC4N(C)C3)(C(C)C)C(=O)N12 (some centres undefined)	RE007 growth inh inconclusive
Cc1ccc(S(=O)(=O)Nc2cc3c(cc2C)n(C)c(=O)c(=O)n3C)c(C)c1	none (no result: LmPK inhibitor, AMA1 RON2 block, RE007 growth inh)
COC(=O)C1=C(C)NC2=C(C(=O)C(C(=O)OC)C(c3ccc(OC)cc3)C2)C1c1ccccn1 (centres undefined)	none | LmPK confirm inactive
CNC(=O)CSc1nnc(-c2ccccn2)n1Cc1ccco1	none
COc1cccc(CC(=O)Nc2ccc(-c3nc4ccccc4s3)cc2)c1	none (no result: LmPK inhibitor, AMA1 RON2 block, RE007 growth inh)
Cc1cc(C)c(S(=O)(=O)/N=C2\C=CC(=O)C(Cl)=C2)c(C)c1	Sm TGR block 4µM
COc1ccc2c(CNCCc3ccccc3OC)c(C(=O)O)n(Cc3ccc(F)cc3Cl)c2c1	none (no result: LmPK inhibitor, AMA1 RON2 block, RE007 growth inh)
CCCn1ccc2c(OCC(=O)NCc3ccccc3Cl)cccc2c1=O	none (no result: LmPK inhibitor, AMA1 RON2 block, RE007 growth inh)
CCn1c(CN2CCCCC2)nc2cc(NC(=O)COc3ccc(C(C)(C)C)cc3)ccc21	none (no result: LmPK inhibitor, AMA1 RON2 block, RE007 growth inh)
Cc1ccnc(N2C(=O)c3ccccc3C2=O)c1	none | LmPK confirm inactive
O=C(CSc1nnc(-c2cnccn2)n1Cc1ccco1)c1ccccc1	Sm TGR block 35µM (no result: TbPYK inhibitor)
COC(=O)C1=C(C)NC2=C(C(=O)CC(C)(C)C2)C1c1ccccn1 (centres undefined)	none
COc1ccc(OC)c2[nH]c(=O)c(CCNS(=O)(=O)c3ccc(C)cc3)cc12	none | LmPK confirm inactive
COc1ccc2c(c1)c1c(c(=O)n(-c3ccc(C)cc3)c(=O)n1CC(=O)N1CCCC1)n2C	none (no result: LmPK inhibitor, AMA1 RON2 block, RE007 growth inh)
CCOC(=O)c1[nH]c2cc(OC)c(OC)cc2c1N	none
COc1ccc(OC)c2[nH]c(=O)c(CCNS(=O)(=O)c3ccc(Cl)cc3)cc12	none
O=C(CCl)c1cc2c3c(c1)CC(=O)N3CCC2	Sm TGR block 1.6µM
O=C(CSc1nnc(-c2ccccn2)n1Cc1ccco1)c1ccccc1	Sm TGR block inconclusive
CCOC(=O)c1[nH]c2ccc(C)cc2c1N	LmPK inhibitor 13µM
O=C(CSc1nnc(-c2ccccn2)n1Cc1ccco1)c1ccc(Cl)cc1	Sm TGR block 20µM
CC[N+](CC)(CC)CC[C@](O)(c1ccccc1)C1CCCCC1	none (no result: Sm TGR block, LmPK inhibitor, AMA1 RON2 block, RE007 growth inh)
CCc1ccc(CN(Cc2ccco2)c2cnc(S(C)(=O)=O)nc2C(=O)Nc2cccc(C)c2)cc1	none (no result: LmPK inhibitor, AMA1 RON2 block, RE007 growth inh)
